Results filed as inconclusive are left out. Activity calls are given as the source filed them. Unless noted, the call rests on the fitted dose curve; in most records, active means well fitted curve in either direction with a large enough effect (not every such curve was filed as active); inconclusive means small, poorly fitted or top-dose-only effect, or another doubt; inactive means flat fitted curve, though single readings scatter. A value given as a limit tells only on which side of the number the result lay.

The record followed here is PubChem BioAssay (NCATS).

Test [1] deals with Lysosomal acid glucosylceramidase (Homo sapiens) (UniProt P04062). The test can be described thus: Glucocerebrosidase-p2 (AID 348; in the data active means potency below about 10 µM; further: potency means the concentration at half of the fitted maximal effect). To be noted: purified GBA, blue fluorogenic substrate, 40 min. The gist of the method:
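Normal human glucocerebrosidase (0.2 nM) with blue fluorogenic substrate (80 uM final) in citrate/phosphate pH 5.9 with 10mM sodium taurocholate, 0.01% tween-20; 40 min RT, NaOH/glycine stop; fluorescence Ex 365/Em 440; AC50 from a titration from 0.6 nM upwards.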

Test [2] can be described thus: AP1 Signaling Pathway (AID 357). Further: on the % scale 0 is the no-effect control and ±100 the full control effect. The following applies: ME-180 AP-1-bla reporter, EGF-induced, beta-lactamase ratio, 5 h; at 7.69 µM (top of the series) unless noted. An outline of the steps: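 Cells are seeded overnight, exposed to compound titrations and an EC50 level of EGF for 5 hours at 37 °C, then loaded with CCF4 dye for 2.5 hours. Beta-lactamase activity under the AP-1 element is read as a blue/green ratio.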

A short description of test [3]: NFAT Signaling Pathway (AID 444).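 Further: carbachol stimulus at about its EC50 of 1 µM final; on the % scale 0 is the no-effect control and ±100 the full control effect.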 The following applies: Jurkat NFAT-bla M1, carbachol, beta-lactamase ratio, 5 h; at 7.69 µM (top of the series) unless noted. An outline of the steps:
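Jurkat cells carrying an NFAT-driven β-lactamase reporter and co-transfected muscarinic M1 receptor were treated with compound plus carbachol (1 uM final, an EC50 level) for 5 h at 37 °C. CCF4 loading followed for 1 h at RT; 460/530 nm ratio gave %activity.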

The nature of test [4]: Stat Signaling Pathway (AID 446).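 Further: ME-180 cervical cancer cells given 40 pM IL-6 alongside compound; SIE-controlled beta-lactamase reporter measured as 460/530 nm FRET emission ratio; on the % scale 0 is the no-effect control and ±100 the full control effect.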 To be noted: ME-180 (cervical carcinoma) SIE beta-lactamase reporter, IL-6 stimulated, 5 h; at 7.69 µM (top of the series) unless noted. An outline of the steps: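 Emission at 460 and 530 nm (excitation 405 nm) reports SIE-controlled beta-lactamase in ME-180 cells. Cells received compound with 40 pM IL-6 for 5 hrs at 37 C; data scaled between 300 pM IL-6 and 125 nM JAK-inhibitor controls.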

Test [5] concerns the target Glucocorticoid receptor (Homo sapiens) (UniProt P04150). The test is described as follows: GR-EFC Redistribution (AID 451; calls by dose curve; further: potency means the concentration at half of the fitted maximal effect). The following applies: CHO-K1 GR-EFC translocation, beta-gal luminescence, 2 h. An outline of the steps: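 CHO-K1 cells stably expressing nuclear-localized β-gal enzyme acceptor and GR fused C-terminally to the enzyme donor fragment; ligand-driven nuclear translocation restores β-gal by complementation. Compounds titrated up to 46 uM final, 2 h at 37 °C; luminescence read.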

Test [6] concerns the target Mitogen-activated protein kinase 10 (Mus musculus) (UniProt Q61831). The test is described as follows: JNK3 AlphaScreen Assay (AID 530).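 Further: kinase came from lysate of stimulated human HepG2 cells; signal reports phosphorylation of biotinylated GST-cJun 1-79 at Ser73 with 10 µM ATP; on the % scale 0 is the no-effect control and ±100 the full control effect.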 The following applies: JNK3 lysate, c-Jun phosphorylation; series mostly up to 57.1 µM. An outline of the steps:
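Biotinylated GST-cJun(1-79) served as substrate for JNK3 in HepG2 lysates stimulated with IL-1beta and TNF-alpha. ATP was 10 uM final, pH 7.6. Ser73 phosphorylation was quantified by AlphaScreen (680 nm excitation).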
For orientation: In Alpha technology, singlet oxygen from a donor bead excites a nearby acceptor bead.

For test [7], the target named is 3',5'-cyclic-AMP phosphodiesterase 4B (Homo sapiens) (UniProt Q07343). The test is described as follows: qHTS Assay for Inhibitors of PDE-IV (AID 607; active means well fitted activation curve with a large enough effect in the main read-out, with a control signal flat, not every such curve was filed as active; further: % of control where 0% means no effect). To be noted: HEK293 ACTOne CNG channel cells, membrane potential fluorescence; series mostly up to 22.9 µM. The gist of the method: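 The readout is membrane depolarisation from a cAMP-sensing CNG channel, detected with a potential dye at ex 535/em 590. Cells were HEK293-derived (endogenous PDE-IV) at 1000 cells/well, titrated up to 22.9 uM final.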
On the technique in general: In qHTS, concentration-response curves come from the screen itself.

A short description of test [8]: qHTS Assay for Lipid Storage Modulators (AID 1519; calls by dose curve). The following applies: Drosophila S3 cells, BODIPY lipid droplet/cell ratio, laser cytometry, cells loaded with oleic acid; for activity change, negative = inhibition: at 57.5 µM (top of the series). The gist of the method:
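Cells seeded at 5,000 per well were treated with compounds over a concentration series and loaded with oleic acid (400 uM, as added). Lipid droplet fluorescence (488 nm excitation, 500-530 nm channel) was read by laser-scanning cytometry and normalized to 20 uM Triacsin C.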

Test [9] in a line: Primary qHTS for small molecule stabilizers of the endoplasmic reticulum resident proteome: Secreted ER Calcium Modulated Protein (SERCaMP) assay (AID 1508630; active means well fitted inhibition curve with a large enough effect; further: on the % scale 0 is the no-effect control and ±100 the full control effect). To be noted: SH-SY5Y GLuc-SERCaMP (Gaussia luciferase released on ER calcium loss) secretion, thapsigargin, luminescence; series mostly up to 38.4 µM. An outline of the steps:
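The SH-SY5Y reporter protocol was run at 3 concentrations up to 38.3 uM (primary) or 11 concentrations (follow-up): 16 h compound, 100 nM thapsigargin for 4 h, then extracellular luciferase luminescence.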

The mark [10] stands for this setting: measured here: cell count channel max response.
Where [11] appears, read: measured here: lipid channel max response.

Sequence of 3',5'-cyclic-AMP phosphodiesterase 4B (Homo sapiens) (Q07343 whole entry, looked up): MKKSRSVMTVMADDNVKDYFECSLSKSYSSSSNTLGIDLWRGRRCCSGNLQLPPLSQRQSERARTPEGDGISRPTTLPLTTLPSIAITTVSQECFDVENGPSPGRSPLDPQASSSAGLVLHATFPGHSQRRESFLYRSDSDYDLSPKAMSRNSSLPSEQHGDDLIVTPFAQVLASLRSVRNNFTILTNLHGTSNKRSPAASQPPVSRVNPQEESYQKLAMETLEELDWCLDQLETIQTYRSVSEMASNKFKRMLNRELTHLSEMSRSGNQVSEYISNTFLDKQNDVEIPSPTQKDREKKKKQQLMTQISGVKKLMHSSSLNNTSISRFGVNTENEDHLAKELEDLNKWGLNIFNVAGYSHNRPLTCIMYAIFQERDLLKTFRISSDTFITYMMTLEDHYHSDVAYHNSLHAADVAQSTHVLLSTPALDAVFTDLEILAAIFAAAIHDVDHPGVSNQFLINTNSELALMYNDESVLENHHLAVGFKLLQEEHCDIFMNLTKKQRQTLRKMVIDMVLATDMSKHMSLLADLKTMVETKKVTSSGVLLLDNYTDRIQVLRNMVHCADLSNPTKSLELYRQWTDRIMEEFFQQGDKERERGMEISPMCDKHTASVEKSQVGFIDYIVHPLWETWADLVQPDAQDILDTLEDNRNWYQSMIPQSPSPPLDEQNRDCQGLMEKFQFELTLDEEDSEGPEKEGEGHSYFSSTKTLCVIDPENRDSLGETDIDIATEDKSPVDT
Sequence of Lysosomal acid glucosylceramidase (Homo sapiens) (P04062 whole entry, looked up): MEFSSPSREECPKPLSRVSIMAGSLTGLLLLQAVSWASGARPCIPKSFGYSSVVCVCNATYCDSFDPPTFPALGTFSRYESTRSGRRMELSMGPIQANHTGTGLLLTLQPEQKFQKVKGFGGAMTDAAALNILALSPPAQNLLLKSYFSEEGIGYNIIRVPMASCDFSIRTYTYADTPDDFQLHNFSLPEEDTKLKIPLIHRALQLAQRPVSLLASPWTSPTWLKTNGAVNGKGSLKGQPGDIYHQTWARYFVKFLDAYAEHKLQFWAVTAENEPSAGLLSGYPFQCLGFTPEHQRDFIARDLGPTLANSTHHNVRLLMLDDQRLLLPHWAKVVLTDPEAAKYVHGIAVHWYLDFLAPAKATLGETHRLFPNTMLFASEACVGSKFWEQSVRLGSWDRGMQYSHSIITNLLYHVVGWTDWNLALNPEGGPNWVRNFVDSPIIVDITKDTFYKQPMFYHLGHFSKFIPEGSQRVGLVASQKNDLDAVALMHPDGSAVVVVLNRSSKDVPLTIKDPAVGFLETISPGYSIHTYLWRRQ
Sequence of Glucocorticoid receptor (Homo sapiens) (P04150 whole entry, looked up, the tested form may be a part): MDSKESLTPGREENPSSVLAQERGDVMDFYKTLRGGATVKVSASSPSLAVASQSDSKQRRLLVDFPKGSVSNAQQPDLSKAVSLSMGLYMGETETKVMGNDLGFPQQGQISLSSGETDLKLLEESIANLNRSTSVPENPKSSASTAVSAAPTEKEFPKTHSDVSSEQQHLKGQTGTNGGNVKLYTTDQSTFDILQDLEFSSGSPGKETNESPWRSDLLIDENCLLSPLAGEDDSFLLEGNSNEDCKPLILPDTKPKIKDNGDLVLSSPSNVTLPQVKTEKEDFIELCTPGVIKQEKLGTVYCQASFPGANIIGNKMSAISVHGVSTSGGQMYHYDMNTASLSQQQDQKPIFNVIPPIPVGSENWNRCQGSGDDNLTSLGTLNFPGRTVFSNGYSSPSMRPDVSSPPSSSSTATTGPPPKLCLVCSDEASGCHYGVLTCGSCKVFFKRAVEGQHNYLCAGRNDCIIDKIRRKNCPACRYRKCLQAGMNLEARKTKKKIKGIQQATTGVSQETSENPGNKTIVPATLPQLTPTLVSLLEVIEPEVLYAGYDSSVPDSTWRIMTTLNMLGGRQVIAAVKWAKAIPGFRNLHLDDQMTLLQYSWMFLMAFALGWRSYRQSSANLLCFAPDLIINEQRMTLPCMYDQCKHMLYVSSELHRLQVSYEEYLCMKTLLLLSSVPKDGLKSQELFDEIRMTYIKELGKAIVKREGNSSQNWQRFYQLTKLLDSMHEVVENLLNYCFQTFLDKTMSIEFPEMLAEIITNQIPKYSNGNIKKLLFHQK

In the case of `Cc1noc(C)c1C(=O)N1CCC2(CC1)CCN(c1ncccn1)CC2`, the Potency in test [1] was > 11.4 µM (inactive); in test [5], > 46 µM (inactive). Besides, the results for the activity change, negative = inhibition in test [2], in [3] and in test [8] were 16.2% (inactive), 5.74% (inactive) and 5.54% (inactive), respectively. In addition, in [4], the activity, negative = inhibition is 3.32% (inactive). Besides, the Potency entry in [6] and in test [7] was “inactive” throughout. Moreover, the max response worked out at 6.46% in test [8] (setting [10]) and 13.5% in test [8] (setting [11]). Moreover, the result in test [9] was inactive.

On to `COc1ccc(C(=O)N2CCC[C@@]3(CCN(c4ncccn4)C3)C2)cc1`, for which the Potency was > 11.4 µM (inactive) in test [1] and > 46 µM (inactive) in test [5]. Also, the activity change, negative = inhibition in test [2] is -20.4% (inactive); in [3] it was 4.77% (inactive); in test [8], 4.06% (inactive). In [4], the activity, negative = inhibition was 1.38% (inactive). For the same compound, the Potency entry in [6] and in test [7] was “inactive” throughout. In addition, the max response in test [8] (setting [10]) came out at 3.46%; in [8] (setting [11]), 12.1%. Besides, the result in test [9] was inactive.

`COCC(=O)N1CCC2(CC1)CN(c1ccc(-c3ccccc3)cc1)C2`: the values for the Potency in test [1] and in test [5] were > 11.4 µM (inactive) and > 46 µM (inactive), respectively. For the same compound, the activity change, negative = inhibition in test [2] is 2.14% (inactive); in test [3], 14.1% (inactive); in test [8], 2.72% (inactive). In test [4], the activity, negative = inhibition is -17.6% (inactive). Besides, the Potency entry in [6] and in test [7] was “inactive” in each case. Moreover, the figures for the max response in test [8] (setting [10]) and in test [8] (setting [11]) were -7.54% and -3.13%, respectively. Also, in test [9], the result was inactive.

Turning to `CC(C)CN1CC[C@@]2(CCCN(C(=O)c3cccc(F)c3)C2)C1`, the figures for the Potency in [1] and in [5] were > 11.4 µM (inactive) and > 46 µM (inactive), respectively. Moreover, the activity change, negative = inhibition in test [2] was -9.55% (inactive); in test [3], -0.696% (inactive); in [8], 1.5% (inactive). Also, the activity, negative = inhibition in [4] was 6.14% (inactive). The Potency entry in test [6] and in test [7] was “inactive” each time. Besides, the max response in test [8] (setting [10]) is 13.4%; in [8] (setting [11]), 19.5%. In addition, the outcome in [9] was inactive.

For `O=C(Nc1cccc(F)c1)N1CC2(CCN(C(=O)c3ccco3)CC2)C1`, the Potency is > 11.4 µM (inactive) in test [1] and > 46 µM (inactive) in test [5]. Also, the activity change, negative = inhibition in test [2] is -3.07% (inactive); in test [3] it was 4.39% (inactive); in [8] it was 5.94% (inactive). In test [4], the activity, negative = inhibition was 1.12% (inactive). In addition, the Potency entry in test [6] and in test [7] was “inactive” in each case. The figures for the max response in test [8] (setting [10]) and in [8] (setting [11]) were 1.85% and 13.6%, respectively. In test [9], the result was inactive.

Regarding `COCC(=O)N1CCC[C@@]2(CCN(c3ccccn3)C2)C1`, the Potency is > 11.4 µM (inactive) in test [1] and > 46 µM (inactive) in test [5]. The activity change, negative = inhibition was -4.6% (inactive) in test [2], -11.3% (inactive) in test [3] and 2.24% (inactive) in [8]. For the same compound, the activity, negative = inhibition in [4] is -4.62% (inactive). In addition, the Potency result in [6] and in test [7] was “inactive” each time. For the same compound, the max response is -4.94% in test [8] (setting [10]) and -1.36% in test [8] (setting [11]). Besides, in [9], the result was inactive.

Take `O=C(c1ccco1)N1CCC[C@@]2(CCN(c3ncccn3)C2)C1`: the Potency in test [1] is > 11.4 µM (inactive); in [5], > 46 µM (inactive). Also, the activity change, negative = inhibition is -6.68% (inactive) in test [2], -7.21% (inactive) in test [3] and 3.43% (inactive) in [8]. Also, the activity, negative = inhibition in test [4] is -5.91% (inactive). Further, the Potency result in [6] and in test [7] was “inactive” each time. Besides, the figures for the max response in test [8] (setting [10]) and in test [8] (setting [11]) were 17.7% and 23.3%, respectively. For the same compound, the result in test [9] was inactive.

As to `CS(=O)(=O)N1CCC2(CC1)CN(C(=O)Nc1cccc(F)c1)C2`, the values for the Potency in test [1] and in test [5] were > 11.4 µM (inactive) and > 46 µM (inactive), respectively. For the same compound, the activity change, negative = inhibition in test [2] was 0.393% (inactive); in test [3] it was 3.65% (inactive); in [8] it was 5.56% (inactive). Also, in test [4], the activity, negative = inhibition is 13.3% (inactive). In addition, the Potency result in test [6] and in test [7] was “inactive” throughout. The results for the max response in test [8] (setting [10]) and in [8] (setting [11]) were 15.2% and 24.9%, respectively. In [9], the result was inactive.
